Drawing on PubChem BioAssay (NCI), this text covers growth for ten compounds.

The panel holds about 83,000 compounds, 20% with a hit somewhere; the sample as a whole holds those more often.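 Each cell line was grown in a 96-well plate and treated with one concentration of compound for 48 hours. Values below 10 were considered active.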 Unmarked numbers belong to inactive results. The source made the active and inactive calls.

What all share (test): NCI-60 one-dose screen, 48 h (100 = growth as untreated, 0 = no growth, -100 = all killed)
Conditions in all cases: 10 µM unless noted

The subject of assay [1] is NCI-H23 lung.
Assay [2] relates to NCI-H226 lung.
The test system of assay [3] is NCI-H322M lung.
Assay [4] has as its system HOP-62 NSCLC.
In assay [5] the test system is NCI-H460 lung.
For assay [6], the system named is HOP-92 NSCLC.
Assay [7] deals with NCI-H522 lung.
For assay [8], the system named is 786-0 renal.
In assay [9] the test system is COLO 205 colon.

As for `CNC(=O)c1ccccc1Sc1ccc2c(/C=C/c3ccccn3)n[nH]c2c1`, the growth is 47.5% in assay [1]; 20.9% in assay [2]; 34.9% in assay [3]; 24.3% in [4]; 20.2% in assay [5]; 9.47% (active) in assay [6]. The growth was 24.2% in assay [7], 44% in assay [8] and 3.49% (active) in [9].

Turning to `CCOC(=O)c1ccccc1SC(C[N+](=O)[O-])c1ccccc1` (stereo not drawn), the growth was 99.1% in assay [1]; 86.2% in assay [2]; 116% in assay [3]; 118% in assay [4]; 107% in assay [5]; 90.5% in assay [6]. Besides, the values for the growth in [7], in assay [8] and in assay [9] were 88.8%, 98.7% and 102%, respectively.

With `CC(C)=CCC[C@H](C)c1ccc(C)c2c1OCN(CCO)C2`, the growth in [1] is 81.7%; in assay [2] it was 91.2%; in [3] it was 104%; in assay [4] it was 80.4%; in assay [5], 96%; in [6], 4.21% (active). The growth in assay [7] was 78.1%; in assay [8] it was 61%; in assay [9], 119%.

As for `CCN(C)CCCOc1ccc(/C(=C(\C)Cc2cccc(OC)c2)c2ccc(OC(C)=O)cc2)cc1`, the growth was 93.9% in [1]; 86.2% in assay [2]; 98.5% in assay [3]; 97% in assay [4]; 105% in [5]; 99.2% in [6]. The growth in assay [7] was 94.3%; in [8] it was 101%; in assay [9] it was 107%.

In the case of `NC(N)=N/N=C\c1cccc(OCc2ccccc2)c1`, the growth in assay [1] is 79.5%; in assay [2], 86.2%; in [3], 91.7%; in assay [4], 79.6%; in assay [5] it was 95.3%; in assay [6], 40.9%. Moreover, the growth in assay [7] was 61.8%; in assay [8] it was 79.6%.

Turning to `COc1ccc(C(=O)C(C#N)c2cc(OC)c(OC)c(OC)c2)cc1` (stereo not drawn), the growth was 113% in [1]; 99.4% in assay [2]; 105% in assay [3]; 109% in assay [4]; 107% in assay [5]; 83.6% in assay [6]. The growth in assay [7] is 85.2%; in assay [8], 97.6%.

On to `COC(=O)c1ccc(NC(N)=NCCC(C)(C)c2ccc(C(F)(F)F)cc2)nc1`, for which the growth in assay [1] was 17.5%; in assay [2], 37.4%; in assay [3], 74.5%; in assay [4] it was 63.7%; in [5], 31.6%; in assay [6], 39%. The growth in [7] is 39%; in [8], 56.9%; in assay [9], -71.2% (active).

As for `O=c1cc(-c2ccc3c(c2)OCCO3)oc2cc(Cl)ccc12`, the growth in assay [1] is 61%; in [2], -12.9% (active); in assay [3], -6.58% (active); in [4] it was 1.84% (active); in assay [5], -57.9% (active); in assay [6], -8.2% (active). The growth was -12.7% (active) in assay [7], -42.8% (active) in assay [8] and 40.7% in assay [9].

On to `COc1cc(C2Nc3ccccc3S2)cc(CN2CCOCC2)c1O` (stereo not drawn), for which the growth was 78.8% in assay [1]; 92.3% in assay [2]; 116% in assay [3]; 86.1% in assay [4]; 52.7% in [5]; 103% in [6]. For the same compound, the growth in assay [7] was -2.67% (active); in [8], 104%; in assay [9] it was 89.6%.

On to `COc1ccc(-c2nsc3c2NC(=O)CC3c2ccc3c(c2)OCO3)cc1` (stereo not drawn), for which the growth is 35.1% in assay [1]; 68.4% in [2]; 43.9% in assay [3]; 31.2% in [4]; 19.1% in assay [5]; 2.96% (active) in [6]. Besides, the values for the growth in assay [7], in assay [8] and in assay [9] were -30.1% (active), 57.5% and -14.4% (active), respectively.
